Results published in the OligoGym collection.
Further: reference of the scale not given here.

Each sequence was assayed against LIPA (assay: pooled miR-30 sensor sort-seq; sequence = guide strand). Details: shRNA.
With TACAAAGTAGTATTCGCCCTGC the sensor-assay potency score (higher = more potent) was -0.272.
TTTGTCTCCAAATAAGTCCTTA gave a sensor-assay potency score (higher = more potent) of -0.0541.
TATGACATGAGTGCAAACGTGG gave a sensor-assay potency score (higher = more potent) of -0.073.
For TTGACGTCGTAGACATCTGCAA, the sensor-assay potency score (higher = more potent) was -0.272.
TTAACCATTAACAAGCATTGTA gave a sensor-assay potency score (higher = more potent) of 0.00545.
TATTGTAAGGAAATGATGCTGC was tested, and the sensor-assay potency score (higher = more potent) was 0.625.
TTCAGTATGACATGAGTGCAAA showed a sensor-assay potency score (higher = more potent) of -1.31.
For ATCTTCTGTCTCAACTAGGTAT, the sensor-assay potency score (higher = more potent) was -0.881.
TATATCCATCTTCTGTCTCAAC showed a sensor-assay potency score (higher = more potent) of -1.24.
For TTACAAAGTAGTATTCGCCCTG, the sensor-assay potency score (higher = more potent) was 0.166.

Each sequence was assayed against LIPK in the same assay as above. Details: shRNA.
TATTGCTGTTGGAACTTCCATC gave a sensor-assay potency score (higher = more potent) of -0.879.
With TTGTAGTGTGGAATCAGCTTGT the sensor-assay potency score (higher = more potent) was 0.39.
For TAATGTTGTATAAAGGAGGTGT, the sensor-assay potency score (higher = more potent) was 0.558.
For TAGGTCTTGGTAAATTTCCTGA, the sensor-assay potency score (higher = more potent) was -0.456.
With TATCTTAATCTTTTTAGCCAGT the sensor-assay potency score (higher = more potent) was -0.586.
With TAGCTTTCGATTGCACACTTTG the sensor-assay potency score (higher = more potent) was -1.01.
In the case of TATTTAACTGTGACAACTGGAG, the sensor-assay potency score (higher = more potent) is reported as -0.414.
With TTCCTTTCTTGTCATAACCATA the sensor-assay potency score (higher = more potent) was -1.36.
With TTTCTTGTCATAACCATACATA the sensor-assay potency score (higher = more potent) was -0.84.
TTTGTCACCAAACAACACCTTA showed a sensor-assay potency score (higher = more potent) of -0.763.
Work on TTGTTGTAACATCATACTCTTC yielded a sensor-assay potency score (higher = more potent) of -0.891.
AACACCTTAACTACTCGCCTGG showed a sensor-assay potency score (higher = more potent) of -0.456.

The sequences below were run against LITAF in the same assay as above. Details: shRNA.
For ACAGTAATGGTCCACGTCCTGC, the sensor-assay potency score (higher = more potent) was -1.32.
TATAGGACAGCTGACTCACGAT showed a sensor-assay potency score (higher = more potent) of -0.462.
Sequence TAACAGCCACTGTCTCTTCATA has a sensor-assay potency score (higher = more potent) of -1.19.
For ATAACTGTTAACAGCCACTGTC, the sensor-assay potency score (higher = more potent) was -0.861.
In the case of TAATTGGATTGTTATTGGGGAT, the sensor-assay potency score (higher = more potent) is reported as -0.833.
Sequence TTGCAGGAAGGACAACACATTT has a sensor-assay potency score (higher = more potent) of -1.76.
TAATGGTCCACGTCCTGCAGGG showed a sensor-assay potency score (higher = more potent) of -0.698.
Work on AATAACTGTTAACAGCCACTGT yielded a sensor-assay potency score (higher = more potent) of -0.0828.
In the case of TGACTCACGATCATCTTGTTGC, the sensor-assay potency score (higher = more potent) is reported as -0.0822.
In the case of TTATAGGACAGCTGACTCACGA, the sensor-assay potency score (higher = more potent) is reported as 0.0157.
TAACTGTTAACAGCCACTGTCT showed a sensor-assay potency score (higher = more potent) of -0.461.
Work on TTAACAGCCACTGTCTCTTCAT yielded a sensor-assay potency score (higher = more potent) of -0.139.

These sequences were tested against LMO4 in the same assay as above. Details: shRNA.
For TGGTGTAACAGGACGTGCCGAT, the sensor-assay potency score (higher = more potent) was -0.601.
In the case of TAAGATGATACACATTGCCTTG, the sensor-assay potency score (higher = more potent) is reported as -0.884.
Sequence TCACTCGCAGGAATCGACTGTC has a sensor-assay potency score (higher = more potent) of 0.214.
For TAGTGAAACCGATCTCCCGGGA, the sensor-assay potency score (higher = more potent) was -0.538.
TAAACTGCCATTGATGTAGTGA gave a sensor-assay potency score (higher = more potent) of 0.368.
TTAAGATGATACACATTGCCTT showed a sensor-assay potency score (higher = more potent) of -0.509.
